Hits are enriched below; roughly 8.1% of the tested compounds scored in any of these assays.
ELG1 DNA repair: blocks ELG1-dependent DNA repair in HEK293T cells | HEK293T ELG1-luciferase reporter, luminescence, 16 h; DNA damage induced by 5-fluorouridine | Potency, µM (titrated, usually from 46.1 µM), actives largely listed as inhibitors | 330,000 tested, 2.3% active | AID 504467; further: nearly all actives have a fitted effect of over 55% in size
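Luminescence from the luciferase reporter, measured 30 min after ONE-Glo reagent at room temperature, was the read-out. Beforehand, 2,000 cells per well were exposed for 16 hr at 37 °C to 5-fluorouridine together with compound or vehicle.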
SW480 rereplic: induces DNA re-replication in SW480 colon adenocarcinoma cells. SW480 DNA re-replication, Hoechst DNA content imaging, 48 h. Potency, µM (highest dose often 46.1 µM), hits mostly activators. 340,000 tested, 1.8% active; further: nearly all actives have a fitted effect of over 55% in size
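Per well, 250 cells were exposed to pinned compound for 48 hr. Nuclear DNA was visualised with Hoechst (40 min, 37 C) and total object intensity recorded by fluorescence scanning.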
MCF10A rereplic: induces DNA re-replication in MCF 10a normal breast cells; MCF 10A DNA re-replication, Hoechst nuclear intensity, 48 h; Potency, µM (top dose mostly 46.1 µM), hits mostly activators; 350,000 tested, 2.9% active; AID 624296; further: nearly all actives have a fitted effect of over 50% in size
KB-V1 MDR tox: KB-V1 MDR subline cytotoxicity | AID 1347076 | Potency, µM (top dose mostly 46.1 µM), actives largely listed as cytotoxic | KB-V1 MDR cells viability, CellTiter-Glo, 72 h | 400,000 tested, 3.4% active; further: nearly all actives have a fitted effect of over 60% in size
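Cytotoxicity via CellTiter-Glo luminescence after 72 h compound exposure at 37 degrees C. Cells: drug-selected KB-V1 line, DMEM phenol-red free plus 10% FBS. Compounds tested at multiple concentrations; normalized data fitted to concentration-effect curves.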
KB-3-1 tox: kills parental KB-3-1 adenocarcinoma cells. Potency, µM (highest dose often 46.1 µM), actives largely listed as cytotoxic. KB-3-1 viability, CellTiter-Glo ATP luminescence, 72 h. 400,000 tested, 1.4% active. AID 1347075; further: nearly all actives have a fitted effect of over 60% in size
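Parental KB-3-1 viability, qHTS format: 72 h compound exposure, 37 °C; CellTiter-Glo; media-only wells and DMSO plates as controls; concentration-effect fits on corrected data.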
Hits are given with their value; – = inactive; ? = inconclusive; · = no result shown; ! = repeats disagree; [ ] = dose if it differs, or a comment. The call rests on the fitted dose curve; in most records, active means well fitted curve in the direction sought with a large enough effect; inconclusive means small, poorly fitted or top-dose-only effect, or another doubt; inactive means no such curve, though single readings can be large; an effect the other way counts as inactive or inconclusive.

SMILES | ELG1 DNA repair | SW480 rereplic | MCF10A rereplic | KB-V1 MDR tox | KB-3-1 tox
CC1CCCCC1NC(=O)COC(=O)c1c2c(nc3ccccc13)/C(=C/c1ccco1)CC2 (configuration not stated) | ? | 15µM | 16µM | – | –
c1ccc(OCCn2c(-c3ccco3)nc3ccccc32)cc1 | ? | – | – | – | –
COC(=O)c1cc(Cl)c(NC(=O)c2ccc(C(C)(C)C)cc2)cc1OC | ? | – | 9.2µM | – | –
COc1cccc(CNC(=O)c2c(C)nn(-c3ccc(F)cc3)c2-n2cccc2)c1 | · | · | · | 9.2µM | –
Clc1ccc(Cn2c(-c3cccnc3Cl)nc3ccccc32)c(Cl)c1 | – | – | 16µM | 23µM | ?
CCC(C(=O)NC(C)(C)C)N(C(=O)Cn1nnc(-c2ccccc2F)n1)c1cccc2c1CCCC2 (configuration not stated) | – | – | – | 1.6µM | –
COCCN(CC(=O)NC1CCCCC1)C(=O)/C=C/C(=O)c1ccc(OC)cc1O | – | ? | 6.5µM | ? | 18µM
COC(=O)c1[nH]c2cccc(OC)c2c1NC(=O)CCN1CCSCC1 | – | – | – | – | –
Cc1ccc(C)c(C2NC(=O)c3ccccc3N2)c1 (configuration not stated) | – | 7.31µM | 2.31µM | – | ?
COc1cc(CNCC2CCCO2)ccc1OCC(N)=O (configuration not stated) | – | – | – | ? | ?
Cc1cc(C(N)=O)c2ccccc2n1 | – | – | ? | – | –
Cc1cc(C)cc(-n2ccnc2SCC(=O)c2c(N)n(C3CC3)c(=O)[nH]c2=O)c1 | – | – | – | – | –
COc1ccccc1NC(=O)CN1CCC(n2nnc3cc(F)ccc32)CC1 | 21µM | – | – | ? | –
CC1CCc2c(sc3nc(SCC(=O)NCc4ccco4)nc(N)c23)C1 (configuration not stated) | – | – | ? | 13µM | ?
Cc1ccc2nc3c(cc(C(=O)NCCc4ccccc4)c(=N)n3CCCN3CCOCC3)c(=O)n2c1 | – | 4.61µM | 4.61µM | – | –
COCCNC(=O)c1cccc(-n2c(C)nc3cccnc32)c1 | · | · | · | – | –
Cc1cc(C)cc(NC(=O)Cn2nnc(C(=O)NCc3ccc4c(c3)OCO4)c2N)c1 | – | ? | – | – | –
Cc1cccc(C)c1NC(=O)CN(C)c1ccc(C(F)(F)F)cn1 | – | 11.6µM | – | – | –
CCOc1cc(C=O)cc(N=Nc2cccc([N+](=O)[O-])c2)c1O | – | – | – | – | –
Cc1cc(C(F)F)n2nc(C(=O)Nc3cc(C)on3)nc2n1 | – | – | – | – | –
CCOC(=O)N1CCN(C/C(C)=C/c2ccccc2)CC1 | – | – | – | 15µM | –
O=C(NCc1cccc(Br)c1)C1CC(c2cc(C(F)(F)F)cc(C(F)(F)F)c2)=NO1 (configuration not stated) | · | – | – | ? | –
Clc1ccccc1Cn1nc(-c2ccccc2)nc1-c1ccccc1 | – | – | – | 15µM | –
COc1ccc(CCNC(=O)C2CCCN2C(=O)NC2CCCCC2)cc1OC (configuration not stated) | – | – | – | – | –
CC1CC(C)CN(CCCNC(=O)C2CCCN(S(=O)(=O)N3CC(C)CC(C)C3)C2)C1 (configuration not stated) | – | – | – | – | –
SMILES | ELG1 DNA repair | SW480 rereplic | MCF10A rereplic | KB-V1 MDR tox | KB-3-1 tox
COc1ccccc1-c1cn[nH]c1-c1ccc(OCc2ccc(F)cc2)cc1O | ? | – | ? | – | –
CN1CCc2c(sc(NC(=O)c3ccc(S(=O)(=O)N4CCCCCC4)cc3)c2C(N)=O)C1 | – | – | 16µM | 21µM | –
Cc1ccc(S(=O)(=O)N2CCN(S(=O)(=O)N3CCCCC3)CC2)c(C)c1 | 16.4µM | – | – | – | –
CCOC(=O)c1c(C)[nH]c(C(=O)COC(=O)CCSc2ccccc2)c1C | ? | – | – | 1.6µM | ?
N#Cc1c(/N=C/c2cc3ccccc3s2)sc2c1CCC2 | ? | – | – | – | –
COCCCNC(=O)c1c(C)nn(-c2ccc(F)cc2)c1-n1cccc1 | · | · | · | ? | –
Cc1ccc(S(=O)(=O)N/N=C2/CC(c3ccccc3)Oc3ccccc32)cc1[N+](=O)[O-] (configuration not stated) | ? | – | ? | – | –
COc1ccc2cc(C(=O)N/N=C/c3sc4ccccc4c3O)ccc2c1 | – | ? | ? | 23µM | 13µM
CCN1C(=O)/C(=C\c2ccc3c(c2)OCO3)C(C(=O)OC)=C1C | – | – | – | – | –
C[C@@H](CSc1ccc(Br)cc1)CN1CC[C@H](C(C)(C)C)CCC1=O | – | – | – | ? | –
COc1cc2c(cc1OC)CN(C(=O)/C=C/c1ccccc1[N+](=O)[O-])CC2 | 13µM | 16µM | 13µM | – | ?
CC1=NN(c2ccccc2)C(=O)C1=Cc1ccccc1 | · | · | · | ? | –
NC(=O)NN=C(C1CC1)C1CC1 | · | – | – | – | –
COc1cc(OC)c(OC)cc1/C=C1\CCC(C2CCCC2)C1=O (configuration not stated) | 7.3µM | ? | ? | ? | –
O=C(/C=C/c1ccc([N+](=O)[O-])cc1)Nc1cccc(S(=O)(=O)NC2=NCCCCC2)c1 | 15µM | – | – | 18µM | –
COc1ccc(C(=O)OCCCN(C)C)cc1OC | – | – | ? | – | –
c1ccc2nc(-c3nc4ccccc4o3)ccc2c1 | ? | – | – | – | 11µM
Cc1cc(C)nc(Sc2ncnc3sc4c(c23)CCC4)n1 | ? | 13µM | –[0.0737 µM] | ? | ?
CCOC(=O)CSC1=C(C#N)C(c2ccc(C)cc2)C(C(=O)OC)C(=O)N1 (configuration not stated) | – | –[9.22 µM] | – | – | –
CCOC(=O)c1c[nH]c2ccc([N+](=O)[O-])cc12 | · | – | – | – | –
Cc1ccc(C(=O)N2CCN(Cc3ccccc3)CC2)o1 | – | – | – | – | –
CCOC(=O)c1sc2nc(C)nc(N3CCN(S(=O)(=O)c4ccccc4)CC3)c2c1C | 23.1µM | – | – | ? | ?
COc1ccccc1-c1cn[nH]c1-c1ccc(OCc2ccccc2F)cc1O | – | ? | 7.3µM | – | –
CCOC(=O)c1cnc(SC)nc1Nc1cccc(F)c1 | – | – | – | 15µM | –
CCOC(=O)[C@@H]1[C@H]2COc3ccccc3[C@H]2N2C(=O)N(c3ccc(Br)cc3)C(=O)[C@]12C | – | – | – | – | –
COc1ccc(NC(=S)N2CCC(N(C)CC3CCCO3)CC2)cc1 (configuration not stated) | – | · | – | – | –
N#C/C(=C\c1cn(CCOc2ccccc2)c2ccccc12)C(=O)NCc1cccs1 | – | 16µM | ? | ? | –
CC(C)(C)CC(=O)NCc1cccs1 | – | – | – | – | –

High-throughput results from PubChem BioAssay.
